Test results published in PMC5540273 (PLoS ONE, 2017).

Tests used:
Details in all cases: concentration: 1 μM, replicates: in singlicate; n = 1
PDPK1 = test system: PDPK1
PFTAIRE2 = test system: PFTAIRE2
PFTK1 = test system: T1, PFTK1
T1 construct: gene CDK14

PHKG1 = test system: PHKG1
PHKG2 = test system: PHKG2
PIK3C2B = test system: PIK3C2B
PIK3C2G = test system: PIK3C2G
PIK3CA = test system: PIK3CA
PIK3CB = test system: PIK3CB
PIK3CD = test system: PIK3CD
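Also: KINOMEscan kinase panel screen.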

SMILES | %Inh (PDPK1) | %Inh (PFTAIRE2) | %Inh (PFTK1) | %Inh (PHKG1) | %Inh (PHKG2) | %Inh (PIK3C2B) | %Inh (PIK3C2G) | %Inh (PIK3CA) | %Inh (PIK3CB) | %Inh (PIK3CD)
OCCCNc1nccc(-c2c(-c3cccc(C(F)(F)F)c3)nn3cc(C(F)(F)F)ccc23)n1 [GW630813] | 0% | 1% | 18% | 0% | 5% | 0% | 0% | 0% | 0% | 0%
Cl.c1ccc(Cn2cnc3cc(Nc4ncnc5ccccc45)ccc32)cc1 [GW272142] | 0% | 16% | 23% | 0% | 1% | 3% | 0% | 1% | 71% | 0%
COc1ccc(-c2coc3ccc(-c4nnc(SCc5cccc(C#N)c5)o4)cc23)cc1 | 2% | 0% | 1% | 0% | 1% | 2% | 5% | 0% | 39% | 0%
COc1cccc(C2=C(Nc3cccc(C(=O)O)c3)C(=O)NC2=O)c1 [SB-390770] | 0% | 13% | 0% | 0% | 1% | 0% | 22% | 8% | 0% | 32%
O=C1NC(=O)C(c2ccccc2)=C1Nc1cccc(O)c1 [SB-390534] | 0% | 10% | 0% | 0% | 0% | 2% | 4% | 0% | 0% | 0%
COc1cc(Nc2nccc(N3CCC(NC(=O)C(C)c4ccc(Cl)cc4)C3)n2)cc(OC)c1OC (stereo not drawn) [GSK1379757] | 0% | 11% | 6% | 0% | 0% | 10% | 0% | 6% | 0% | 0%
COC(=O)c1c(-c2ccccc2)c2cc(Br)ccc2c(=O)n1Cc1ccc(S(C)(=O)=O)cc1 | 0% | 7% | 0% | 24% | 13% | 7% | 11% | 7% | 28% | 0%
CCS(=O)(=O)c1ccc(OC)c(Nc2ncc(-c3ccc(F)cc3)o2)c1.Cl [GW591947] | 0% | 9% | 1% | 0% | 0% | 0% | 0% | 0% | 0% | 0%
Cc1ccccc1COc1cc(-n2cnc3cc(Cl)ccc32)sc1C(N)=O [GW813349] | 0% | 0% | 0% | 0% | 0% | 24% | 17% | 21% | 0% | 0%
Cc1nc(N(C)[C@H]2CN(C(=O)CC#N)CC[C@H]2C)c2cc[nH]c2n1 | 0% | 0% | 0% | 0% | 13% | 0% | 10% | 0% | 0% | 12%
CCC(=O)c1c(-c2ccccc2)c2cc(Cl)ccc2c(=O)n1Cc1ccc(C(=O)O)cc1 | 0% | 0% | 0% | 0% | 0% | 0% | 0% | 0% | 3% | 0%
CCCC(=O)Nc1n[nH]c2ncc(-c3cccc4ccccc34)cc12 [SB-642057] | 0% | 23% | 39% | 0% | 2% | 7% | 0% | 13% | 0% | 0%
COc1cc2ncn(-c3cc(OCc4ccc(S(C)(=O)=O)cc4)c(C(N)=O)s3)c2cc1OC [GW869979] | 0% | 0% | 0% | 10% | 0% | 0% | 29% | 0% | 30% | 16%
O=C(Nc1n[nH]c2cc(-c3ccccc3F)ccc12)C1CC1 [SB-733371] | 0% | 12% | 0% | 0% | 0% | 2% | 3% | 0% | 18% | 0%
O=c1cc(N2CCOCC2)nc2n(Cc3ccc(F)c(Cl)c3)ccn12 [GSK2297099] | 0% | 62% | 14% | 0% | 0% | 31% | 0% | 11% | 96.2% | 75%
Nc1ncnc2c1ncn2-c1cccc(F)c1 [SKF-97560] | 7% | 0% | 20% | 5% | 0% | 0% | 35% | 0% | 0% | 0%
COc1cc(Nc2ccnc3ccc(C(F)(F)F)cc23)cc(OC)c1OC [GW577382] | 32% | 8% | 0% | 3% | 0% | 0% | 0% | 0% | 0% | 0%
Cc1cccc(-c2nc(Nc3ccc4c(cnn4C)c3)c3ccccc3n2)n1 [GW876731] | 37% | 10% | 22% | 0% | 0% | 0% | 44% | 0% | 3% | 61%

SMILES | %Inh (PDPK1) | %Inh (PFTAIRE2) | %Inh (PFTK1) | %Inh (PHKG1) | %Inh (PHKG2) | %Inh (PIK3C2B) | %Inh (PIK3C2G) | %Inh (PIK3CA) | %Inh (PIK3CB) | %Inh (PIK3CD)
CN1C(=O)C(Nc2cc(Cl)c(O)c(Cl)c2)=C(c2ccc(Cl)cc2)C1=O [SB-404321] | 0% | 0% | 0% | 0% | 0% | 0% | 0% | 0% | 0% | 0%
Cc1cccc(-c2cc(-c3c[nH]nc3-c3ccccn3)ccn2)c1 [GW679395] | 0% | 1% | 11% | 0% | 0% | 1% | 0% | 0% | 0% | 0%
Cc1ccc(Oc2ccc(Nc3ncnc4cc[nH]c34)cc2C)cn1 | 25% | 7% | 0% | 0% | 0% | 24% | 60% | 5% | 57% | 54%
CCS(=O)c1ccc(-c2coc3ccc(-c4nnc(C)o4)cc23)cc1 (stereo not drawn) | 0% | 0% | 9% | 0% | 0% | 0% | 15% | 0% | 32% | 12%
COc1cc2ncn(-c3cc(OCc4ccncc4)c(C(N)=O)s3)c2cc1OC [GSK336313] | 0% | 27% | 16% | 0% | 0% | 0% | 0% | 1% | 0% | 0%
CC(C)(C)c1ccc(C(=O)Nc2cn3cc(-c4ccccc4)ccc3n2)cc1 | 0% | 0% | 0% | 4% | 2% | 0% | 0% | 0% | 14% | 0%
CCC(=O)c1c(-c2ccccc2)c2cc(Cl)ccc2c(=O)n1Cc1cc(C(=O)NC2CC2)n(C)n1 | 0% | 0% | 0% | 0% | 0% | 0% | 37% | 0% | 21% | 14%
Cc1c(Cn2c(C)nn3c(=O)cc(N4CCO[C@H](C)C4)nc23)cccc1C(F)(F)F [GSK2373690] | 0% | 10% | 11% | 3% | 0% | 0% | 0% | 0% | 96.7% | 65%
Nc1nccc2scc(-c3ccc4c(c3)CCN4C(=O)Cc3ccccc3)c12 [GSK2576924] | 19% | 25% | 23% | 0% | 12% | 5% | 0% | 0% | 0% | 4%
CCC(=O)c1c(-c2ccccc2)c2cc(Cl)ccc2c(=O)n1Cc1cc(S(C)(=O)=O)n(CCC(C)(C)O)n1 | 0% | 0% | 12% | 18% | 0% | 41% | 52% | 32% | 26% | 36%
CCc1nc(-c2cccc(C)c2)c(-c2ccncc2)s1 | 1% | 0% | 14% | 0% | 9% | 0% | 3% | 0% | 4% | 0%
Nc1nc(-c2ccccc2F)c(-c2ccnc3ccccc23)s1 [GW560459] | 0% | 12% | 5% | 7% | 0% | 0% | 0% | 0% | 0% | 12%
O=C(Nc1n[nH]c2nc(-c3ccccc3)c(Br)cc12)C1CC1 [SB-708998] | 20% | 1% | 7% | 0% | 0% | 0% | 9% | 0% | 0% | 3%
CN1C(=O)C(Nc2ccccc2)=C(c2ccccc2)C1=O [SB-300079] | 0% | 0% | 1% | 11% | 0% | 0% | 16% | 25% | 0% | 0%
C[C@@H]1CC[C@H](C(=O)NC2CCCCC2)CN1c1cc(-c2ccc3c(N)n[nH]c3c2)nc(N)n1 [GSK2291363] | 95.3% | 26% | 27% | 0% | 17% | 0% | 0% | 0% | 0% | 0%
Cl.NS(=O)(=O)c1cccc(Nc2cc(-c3ccc(F)cc3)n[nH]2)c1 [GW824645] | 0% | 24% | 9% | 0% | 0% | 0% | 0% | 11% | 0% | 0%
Nc1n[nH]c2nnc(-c3ccccc3)c(-c3ccccc3)c12 [GW554060] | 3% | 8% | 19% | 5% | 0% | 0% | 0% | 0% | 47% | 8%
Cc1cc(Nc2nc(-c3cccc(C)n3)nc3ccccc23)ccn1 [GW872411] | 0% | 0% | 10% | 0% | 0% | 0% | 0% | 0% | 0% | 0%
